Assay results from PubChem BioAssay (NCATS).
Records with an inconclusive call do not appear. A call without a number means that no potency is given here. Calls of active or inactive are those of the source. Calls come from the whole dose curve; as a rule, active = well fitted inhibition curve with a large enough effect; inconclusive = small, poorly fitted or top-dose-only effect; inactive = no such curve, though single readings can be large or run the other way.
Note: nearly all actives have a fitted effect of over 55% in size.

Test system: Zika virus NS2B-NS3 protease (linked construct)
Assay: Primary screen NINDS Rhodamine qHTS for Zika virus inhibitors (AID 1347160); note: potency is the fitted concentration of half-maximal effect
Conditions: purified NS2B-NS3 protease, Rhodamine110 substrate fluorescence; series mostly up to 57.1 µM
In short: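 Aprotinin served as in-plate control. Conditions: 25 nM linked NS2B-NS3, pH 8.0 Tris buffer, titrated compounds, 15 min preincubation and 15 min reaction with 1.5 microM Rhod110 substrate at room temperature.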
For `Cc1ccccc1C(C(=O)NC1CCCCC1)N(C(=O)Cn1ccnc1C)c1cccc(F)c1` (configuration not stated), the Potency was “inactive”.
For `CNC(=O)c1ccc2cc(C3(O)CCn4cncc43)ccc2c1` (configuration not stated), the Potency was “inactive”.
For `O=c1[nH]cnc2c1ncn2[C@H]1CC[C@@H](CO)O1`, the Potency was “inactive”.
In the case of `CC(C)(C)Cn1c(N)nc2ccc(-c3[nH]c(C(C)(C)C)nc3-c3ccc(F)cc3)nc21`, the Potency was “inactive”.
With `O=C(Nc1ccccc1-c1cn2c(CN3CCNCC3)csc2n1)c1cnc2ccccc2n1` the Potency was “inactive”.
With `Cc1ccc(Nc2cc(-c3cccc(N4C(=O)c5ccccc5C4=O)c3)ncn2)cc1NS(C)(=O)=O` the Potency was “inactive”.
In the case of `O=c1cc(-c2ccccc2)oc2cc(O)c(O)c(O)c12`, the Potency was 17.5 µM (active).
In the case of `Cc1cccc(Nc2nc(-c3ccncc3)cs2)c1`, the Potency was “inactive”.
In the case of `O=c1cc(CN2CCOCC2)occ1OCCCCCSc1ccnc2cc(C(F)(F)F)ccc12`, the Potency was “inactive”.
For `CC(C)C(=O)Oc1ccc(CO)cc1[C@H](CCN(C(C)C)C(C)C)c1ccccc1`, the Potency was “inactive”.
In the case of `C=C1C(=O)[C@@]23C(CC[C@@H]1[C@H]2O)[C@@]12CO[C@]3(O)[C@@H](O)[C@@H]1C(C)(C)CC[C@@H]2O` (some centres not stated), the Potency was “inactive”.
With `CC(C)C(=O)Nc1ncc(-c2cc(C(F)F)nn2-c2c(Cl)cccc2Cl)s1` the Potency was “inactive”.
With `CCOc1ccc(Nc2nc(-c3c(C)nc4ccccn34)cs2)cc1` the Potency was “inactive”.
For `CN(C[C@@H]1COCCO1)S(=O)(=O)Nc1ccc2ccc3ncc(-c4cnn(C)c4)cc3c(=O)c2c1`, the Potency was “inactive”.

Test system: not listed separately
Assay: Tertiary RLuc qRT-PCR qHTS assay for Zika virus inhibitors (AID 1347169); note: top concentration of the series differs between compounds
Conditions: infected Vero cells, reporter luminescence, 48-72 h; series mostly up to 45.9 µM
In short: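 Luminescence read-out: live-cell Renilla luciferase substrate applied to infected Vero cells, signal measured after 1-1.5 hrs. Cells had received compound before ZIKV-RLuc (Cambodian strain, MOI 1-2) infection and were incubated 48-72 hrs at 37 degrees C.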
For `C[C@H](NC(=O)C(=O)Nc1ccccc1C(C)(C)C)C(=O)N[C@@H](CC(=O)O)C(=O)COc1c(F)c(F)cc(F)c1F`, the Potency was “inactive”.
In the case of `O=c1cc(-c2ccccc2)oc2cc(O)c(O)c(O)c12`, the Potency was “inactive”.
With `O=c1c(O)c(-c2ccc(O)cc2)oc2cc(O)cc(O)c12` the activity change, negative = inhibition was 13.5% [at 0.997 µM] (inactive).
